# Screening results from PubChem BioAssay.
# JMJD2A Tudor inh: qHTS Assay for Inhibitors of JMJD2A-Tudor Domain; Lysine-specific demethylase 4A (Homo sapiens), O75164; AlphaScreen JMJD2A-Tudor / H3K4me3 peptide binding; Potency, µM (titrated, usually from 114 µM), inactives show at the highest dose activity change, negative = inhibition, hits mostly inhibitors; 4.4% of 390,000 active; further: potency means the concentration at half of the fitted maximal effect; on the % scale 0 is the no-effect control and ±100 the full control effect; nearly all actives have a fitted effect of over 50% in size
# Target sequence (O75164 whole entry, looked up, the tested form may be a part): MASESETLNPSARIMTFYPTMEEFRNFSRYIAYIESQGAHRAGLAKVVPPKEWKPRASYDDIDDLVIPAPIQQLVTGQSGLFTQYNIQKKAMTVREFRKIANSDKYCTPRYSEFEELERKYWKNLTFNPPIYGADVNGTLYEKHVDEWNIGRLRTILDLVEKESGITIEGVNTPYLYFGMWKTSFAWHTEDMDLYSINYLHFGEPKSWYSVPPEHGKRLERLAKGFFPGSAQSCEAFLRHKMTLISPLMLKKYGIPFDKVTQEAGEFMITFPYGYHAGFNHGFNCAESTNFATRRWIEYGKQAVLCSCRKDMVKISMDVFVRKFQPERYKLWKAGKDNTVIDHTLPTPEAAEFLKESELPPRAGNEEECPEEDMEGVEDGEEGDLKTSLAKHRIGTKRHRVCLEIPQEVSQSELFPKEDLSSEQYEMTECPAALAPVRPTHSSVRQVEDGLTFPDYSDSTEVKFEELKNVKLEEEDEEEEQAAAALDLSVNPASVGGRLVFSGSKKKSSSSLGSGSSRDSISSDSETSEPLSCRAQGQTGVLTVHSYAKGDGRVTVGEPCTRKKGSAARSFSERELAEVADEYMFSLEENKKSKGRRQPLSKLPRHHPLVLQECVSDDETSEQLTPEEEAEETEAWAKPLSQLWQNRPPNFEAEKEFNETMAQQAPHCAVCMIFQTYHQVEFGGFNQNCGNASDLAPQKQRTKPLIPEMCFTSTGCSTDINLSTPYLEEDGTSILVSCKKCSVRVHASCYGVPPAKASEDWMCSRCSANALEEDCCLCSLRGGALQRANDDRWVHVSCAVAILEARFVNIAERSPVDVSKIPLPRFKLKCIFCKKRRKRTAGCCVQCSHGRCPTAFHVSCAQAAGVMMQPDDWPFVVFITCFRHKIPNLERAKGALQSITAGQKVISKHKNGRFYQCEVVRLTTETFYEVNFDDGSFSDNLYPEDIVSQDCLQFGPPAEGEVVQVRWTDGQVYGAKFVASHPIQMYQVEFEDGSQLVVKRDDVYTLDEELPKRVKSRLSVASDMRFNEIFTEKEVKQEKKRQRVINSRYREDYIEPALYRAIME
# Six1-Eya2 inh: qHTS Assay for Inhibitors of the Six1/Eya2 Interaction | AlphaScreen GST-Six1/His-Eya2 binding, biochemical; stronger effect = lower value | activity change, % (test concentration not listed) | 0.56% of 360,000 active | AID 651725, 2012; in the data active means activity change below about -65%; inconclusive means mostly about -30% to -63%; further: on the % scale 0 is the no-effect control and ±100 the full control effect
#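 AlphaScreen luminescence read after one hour at 37 °C in darkness. Pin-transferred compounds met GST-Six1 and His-Eya2 protein (5X stock 250 nM/500 nM) plus glutathione donor and Ni-chelate acceptor beads (5X, 50 ug/mL).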
# TDP1 block: qHTS Assay for Inhibitors of Tyrosyl-DNA Phosphodiesterase (TDP1). Tyrosyl-DNA phosphodiesterase 1 (Homo sapiens), Q9NUW8. recombinant TDP1, AlphaScreen DNA substrate cleavage. Potency, µM (series often up to 130 µM), without a hit: at the highest dose activity change, negative = inhibition, actives largely listed as inhibitors. 0.28% of 350,000 active; further: potency means the concentration at half of the fitted maximal effect; on the % scale 0 is the no-effect control and ±100 the full control effect; nearly all actives have a fitted effect of over 40% in size
#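 AlphaScreen read-out: signal falls as enzyme removes the 3' tyrosine-FITC from a 5'-biotinylated DNA oligo (15 nM, 5 min, RT). Enzyme was E. coli-made recombinant Tdp1 at 1 nM, exposed to compound for 15 min beforehand; beads 10 ug/ml, 10 min.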
# CtBP-E1A inh: qHTS Assay for Inhibitors of the CtBP/E1A Interaction | AlphaScreen GST-E1A/His-CtBP binding, 1536-well; stronger effect = lower value | activity change, % (no concentration beside the values) | 0.49% of 340,000 active; in the data active means activity change below about -65%; inconclusive means mostly about -30% to -63%; further: on the % scale 0 is the no-effect control and ±100 the full control effect
#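 AlphaScreen with 125 nM GST-E1A and 125 nM His-CtBP (5X stocks) in Tris pH 8.0, 300 mM NaCl, BSA, Tween 20, TCEP. Compounds preincubated 2 h at 37 deg C, then glutathione donor/nickel acceptor beads added for 1 h at 37 deg C in dark.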
# HP1b chromo inh: HTS for Inhibitors of HP1-beta Chromodomain Interactions with Methylated Histone Tails. 0.56% of 390,000 active. Chromobox protein homolog 1 (Homo sapiens), P83916. Potency, µM (highest dose often 114 µM), inactives show at the highest dose activity change, negative = inhibition, usual class: inhibitors. AID 540317, 2011. AlphaScreen HP1-beta / biotin-H3K9me3 peptide binding; further: potency means the concentration at half of the fitted maximal effect; nearly all actives have a fitted effect of over 70% in size
#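 HP1-beta protein (50 nM final) preincubated 30 min at room temperature with biotinylated H3(1-18)K9me3 peptide (50 nM) in PBS pH 7.4, 0.01% Tween-20, then compound added for 30 min. AlphaScreen streptavidin donor/nickel chelate acceptor beads (10 ug/mL final), 30 min dark, luminescence read.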
# BAZ2B inh: qHTS Assay for Inhibitors of BAZ2B. Bromodomain adjacent to zinc finger domain protein 2B (Homo sapiens), Q9UIF8. Potency, µM (titrated, usually from 114 µM), without a hit: at the highest dose activity change, negative = inhibition, hits mostly inhibitors. 4.4% of 360,000 active. AlphaScreen BAZ2B-H3K14Ac peptide displacement. AID 504333, 2011; further: potency means the concentration at half of the fitted maximal effect; on the % scale 0 is the no-effect control and ±100 the full control effect; nearly all actives have a fitted effect of over 60% in size
#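 Complex of BAZ2B and biotin-H3K14Ac (50 nM apiece) forms over 30 min at RT, then faces library compounds up to 110 uM for another 30 min; AlphaScreen beads added, 20 min dark incubation, luminescence read.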
# Starred values were filed as active, the others as inactive; ? = inconclusive; . = no result given; ! = not confirmed by another sample; [ ] = dose if it differs, or a comment. Rows were chosen to be rich in hits. Some 5.3% of all compounds tested hit in one or more screens of this group. Unless noted, the call rests on the fitted dose curve; in most records, active means well fitted inhibition curve with a large enough effect; inconclusive means small, poorly fitted or top-dose-only effect; inactive means no such curve, though single readings can be large or run the other way.
SMILES,JMJD2A Tudor inh,Six1-Eya2 inh,TDP1 block,CtBP-E1A inh,HP1b chromo inh,BAZ2B inh
CN1CCN(C(=O)CCN2C(=O)/C(=C\c3ccc(Cl)cc3Cl)SC2=S)CC1,15.8µM*,?,3.7%,?,?,?
CC1CCN(C(=O)C2CCN(CC(C)c3ccccc3)CC2)CC1 (stereo not drawn),?,1.6,2.6%,0.3,?,58.5%
C/C(=N\Nc1nc(C)c(C)s1)c1ccc([N+](=O)[O-])cc1,?,-15.1,8.8%,-2.8,?,35.5µM*
CCOC(=O)/C=C/c1cc(F)c(S(=O)(=O)N2CCN(S(=O)(=O)c3ccc4c(c3)OCCO4)CC2)cc1F,-4.1%,.,1.0%,.,.,.
Cc1cccc(NC(=O)c2c(NC(=O)c3ccco3)sc3c2CCC(C(C)(C)C)C3)c1 (stereo not drawn),3.5%,.,.,.,58.2%,3.0%
O=S(=O)(Nc1cccnc1)c1ccc(F)cc1,-6.8%,3.9,.,2.1,38.6%,-34.5%
CCCCN(CCCC)S(=O)(=O)c1ccc(NC(=O)Cc2cccs2)cc1,44.7µM*,3.0,-2.3%,8.0,-27.2%,?
NCCCC[C@@H]1NC(=O)c2cc([N+](=O)[O-])cc(I)c2SC[C@@H](C(N)=O)NC(=O)[C@H](Cc2ccc(O)cc2)NC1=O,?,-8.4,5.3%,.,-3.7%,?
NC(Cc1cccc2nsnc12)C(=O)O (stereo not drawn),7.08µM*,0.3,6.1%,-1.5,4.7%,-5.1%
COc1ccccc1C1CCN(Cc2cccc([N+](=O)[O-])c2)CC1,?,-19.4,7.5%,.,-5.0%,?
Cc1c(O)c(CN2CCCC2)cc2c3c(c(=O)oc12)CCC3,-19.0%,-1.6,-10.5%,-9.7,-6.7%,?
O=C(O)c1cccc(-n2c(-c3cnccn3)n[nH]c2=S)c1,-15.8%,3.6,?,-7.2,29.6%,?
COc1ccccc1N=Nc1nc(-c2ccccc2)c(-c2ccccc2)[nH]1,7.08µM*,?,10.8%,12.5,-71.3%,10µM*
CC1(C)CC(NS(=O)(=O)OCC(Cl)(Cl)Cl)c2cc(C#N)ccc2O1 (stereo not drawn),31.6µM*,9.9,.,-19.0,22.4%,0.1%
O=C1[C@@H]2[C@H]3C(=CC[C@@H]2C(=O)N1Cc1ccccc1)C1(OCCCO1)[C@H]1O[C@@H]1[C@H]3O,.,.,2.6%[21 µM],.,.,.
COc1ccc(-c2noc(CSCC(=O)Nc3cc(OC)c(OC)c(OC)c3)n2)cc1OC,-5.3%,.,3.7%,.,6.1%,2.3%
Cc1ccc(NC(=O)CSc2ccc(C(N)=O)cc2[N+](=O)[O-])cc1C,14.1µM*,-6.2,-5.1%,-1.4,6.0%,-14.8%
O=C1C=C(Nc2ccccc2O)c2ccccc2C1=O,?,?,10.7%,12.0,-38.3%,44.7µM*
CCOc1ccc(CNC(=O)C2CCCN(c3nn4cc(-c5ccc(OC)cc5)nc4s3)C2)cc1 (stereo not drawn),-32.0%,.,8.7%,.,-2.2%,-12.3%
CCN(CC)CCCNC(=O)c1cnc(SC)nc1-c1ccccc1,-10.9%,.,1.2%,.,-2.0%,-0.8%
Brc1ccc2[nH]c3nc(SCCN4CCOCC4)nnc3c2c1,79.4µM*!,-13.1,3.7%,-16.8,6.4%,-12.0%
Cc1ccc(NC(=S)NNc2ccc([N+](=O)[O-])cc2S(=O)(=O)Nc2ccccc2C(=O)O)cc1C,50.1µM*,-3.4,-5.6%,-9.3,?,11.2µM*
CCOC1(OCC)N=C(N)C2(C#N)C(c3ccc(NC(C)=O)cc3)C12C#N (stereo not drawn),?,-1.2,1.0%,-20.2,11.7%,79.4µM*
O=S(=O)(Nc1cccc2cccnc12)c1ccc(S(=O)(=O)N2CCCC2)cc1,-19.4%,-75.7*,10.9%,-90.3*,21.1%,?
